{"source": "PubChem BioAssay (NCI)", "note": "The panel holds about 83,000 compounds, 20% with a hit somewhere; the sample as a whole holds those more often.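 Cell lines were cultured in 96-well plates, exposed to a single compound concentration, and assessed for percent growth 48 hours later.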 Activity calls are given as the source filed them. The calls were made as follows: active = growth percent below 10; inactive = the rest."}
{"test_system": "SW-620 colon", "experiment": "NCI-60 one-dose screen, 48 h (100 = growth as untreated, 0 = no growth, -100 = all killed)", "conditions": "10 µM"}
{"compound": "C/C=C/C1=CN2C(=O)c3cc(OC4OC(C)C(NC)C(C)(O)C4O)c(C)c(O)c3N=C[C@@H]2C1", "note": "(stereo not given in full)", "growth": "-14.9% (active)"}
{"compound": "C[C@]12CC[C@@H]3c4ccc(OS(=O)(=O)O)cc4CC[C@H]3[C@@H]1CC[C@@H]2NS(=O)(=O)c1ccc(-c2ccccc2)cc1", "growth": "75.3% (inactive)"}
{"compound": "COc1ccc(/C(C#N)=C/c2ccccc2OC)cc1", "growth": "22.8% (inactive)"}
{"compound": "COc1ccc(Cc2cnc(N)nc2N)cc1OC", "growth": "98.7% (inactive)"}
{"compound": "Cc1cc(CC(C)CC(C)(C)C)n(O)c(=O)c1", "note": "(stereo not given) (tested in a mixture with another compound)", "growth": "34.4% (inactive)"}
{"test_system": "MCF7 breast", "experiment": "NCI-60 one-dose screen, 48 h (100 = growth as untreated, 0 = no growth, -100 = all killed)", "conditions": "10 µM"}
{"compound": "O=C(O)c1ccc(-n2cc(CNc3ccc(Cl)cc3)c(-c3ccccc3)n2)cc1", "growth": "87.4% (inactive)"}
{"compound": "Cc1ccc(C(=O)C2C(=O)C3CCC2C3)cc1", "note": "(stereo not given)", "growth": "97.5% (inactive)"}
{"compound": "COc1cc2c(Nc3ccc(S(N)(=O)=O)cc3)ncnc2c(OC)c1OC", "growth": "96.6% (inactive)"}
{"compound": "CN1CCN(CC(=O)Nc2cccc(-n3cc(-c4ccncc4)c(-c4ccc(Cl)c(O)c4)n3)c2)CC1", "growth": "15.2% (inactive)"}
{"compound": "O=[N+]([O-])c1cccc(/C=N/NC(=S)NC23CC4CC(CC(C4)C2)C3)c1", "growth": "66.9% (inactive)"}
{"compound": "CN1CCN(c2cc3c(cc2F)c(=O)c(C(=O)O)cn3-c2ccc(F)cc2)CC1", "growth": "104% (inactive)"}
{"compound": "O=C(CN1CCN(C(=O)c2ccccc2)CC1)Nc1ccccc1SCc1ccccc1", "growth": "86.4% (inactive)"}
{"compound": "Clc1ccc2c(c1)C(N1CCNCC1)=Nc1ccccc1O2", "growth": "28.9% (inactive)"}
{"compound": "CCOC(=O)c1cc(C(=O)c2cc(OC)c(OC)c(OC)c2)n2ncc3ccccc3c12", "growth": "30.4% (inactive)"}
{"compound": "CC(=O)C1CCC2C3CC=C4CC(SC(=N)N)CCC4(C)C3CCC12C", "note": "(stereo not given)", "growth": "-2.29% (active)"}
{"compound": "COc1cc2c(Nc3ccc(-c4ccc(N)cc4)cc3)ncnc2c(OC)c1OC", "growth": "36.1% (inactive)"}
{"compound": "C#C[C@]1(O)CCC2C3CCc4cc(OC5CCCC5)ccc4C3CC[C@@]21C", "note": "(stereo not given in full)", "growth": "74.3% (inactive)"}
{"compound": "Cc1cc(SC#N)cc(C(C)(C)C)c1O", "growth": "97.4% (inactive)"}
{"compound": "Cc1cc(CCNC=O)c(C)c2c1sc1ccccc12", "growth": "100% (inactive)"}
{"compound": "CO[C@H]1CC(O[C@@H]2/C(C)=C/C[C@@H]3C[C@@H](C[C@]4(C=C[C@H](C)[C@@H](C5CCCCC5)O4)O3)OC(=O)[C@@H]3C=C(C)[C@@H](O)[C@H]4OC/C(=C\\C=C\\[C@@H]2C)[C@]43O)O[C@@H](C)C1O[C@H]1C[C@H](OC)[C@@H](O)[C@H](C)O1", "note": "(stereo not given in full)", "growth": "-24.1% (active)"}
{"compound": "CCN(CC)c1ccc(/C=C2\\SC(=O)C(Nc3nnc(-c4cccnc4SCc4ccccc4)o3)C2=O)cc1", "note": "(stereo not given)", "growth": "14.3% (inactive)"}
{"compound": "O=C(N/N=C/c1ccc([N+](=O)[O-])cc1)c1ccccc1Nc1cccc(C(F)(F)F)c1", "growth": "111% (inactive)"}
{"compound": "CC(=O)[C@H]1CC[C@]2(C)[C@@H]1CC[C@@H]1[C@@]3(C)CC(CCC#N)(CCC#N)C(=O)C(C)(C)[C@@H]3CC[C@]12C", "growth": "90.1% (inactive)"}
{"compound": "Cc1cc(CSc2ccccc2C(=O)N2CC=C(c3ccccc3)CC2)on1", "growth": "94.9% (inactive)"}
{"compound": "N#Cc1ccc(C(=O)CSc2nccc(Nc3ccc(C(=O)O)cc3)n2)cc1", "growth": "91.3% (inactive)"}
{"compound": "COc1ccc2nc3cc(Cl)ccc3c(Nc3cc(CN4CCCC4)c(O)c(CN4CCCC4)c3)c2n1", "growth": "-11.9% (active)"}
{"compound": "O=C(N/N=C/c1ccc(Cl)cc1)c1ccc(Cc2n[nH]c(=O)c3cccnc23)cc1", "growth": "95.8% (inactive)"}
{"compound": "O=S(=O)(Oc1ccc(-c2ccc3sccc3c2)cc1)c1ccc(F)cc1", "growth": "84.8% (inactive)"}
{"compound": "CNC(=O)c1c(I)c(NC(C)=O)c(I)c(C(=O)O)c1I", "growth": "108% (inactive)"}
{"compound": "C/C(=N\\O)c1ccc(NC(=O)CSc2nnc(-c3ccccc3)n2-c2ccccc2)cc1", "growth": "104% (inactive)"}
{"compound": "COc1ccc(/C=C2/SC(=S)NC2=O)c(OC)c1OC", "growth": "80.4% (inactive)"}
{"compound": "C[C@]12CC[C@@H]3c4ccc(O)cc4CC[C@H]3[C@@H]1CC[C@@H]2NS(=O)(=O)c1ccc(C(F)(F)F)cc1", "growth": "2.42% (active)"}
{"compound": "NS(=O)(=O)c1ccc(Br)cc1", "growth": "94% (inactive)"}
{"compound": "CNS(=O)(=O)Oc1ccc(-c2ccc3occc3c2)cc1", "growth": "111% (inactive)"}
{"compound": "COc1cc(-c2nn(-c3cccc(NC(=O)CCN4CCN(c5ccccc5)CC4)c3)cc2-c2ccncc2)ccc1Cl", "growth": "12.6% (inactive)"}
{"compound": "CCN(CC)CC(=O)N(CC)c1ccc(C)c(Cl)c1", "growth": "98.6% (inactive)"}
{"compound": "Cc1cccc(N=Cc2ccccc2O)c1C", "growth": "98.8% (inactive)"}
{"compound": "CCCCC1(O)CCCCC1", "growth": "101% (inactive)"}
{"compound": "COc1ccc(/C=C2\\CCCC3=C2N=C2SC(C)=CN2C3c2ccc(OC)cc2)cc1", "note": "(stereo not given)", "growth": "88.8% (inactive)"}
{"compound": "c1ccc(CSc2ncccc2-c2nnc(SCCN3CCOCC3)o2)cc1", "growth": "94.9% (inactive)"}
{"compound": "C/C=C/C1=CN2C(=O)c3cc(OC4OC(C)C(NC)C(C)(O)C4O)c(C)c(O)c3N=C[C@@H]2C1", "note": "(stereo not given in full)", "growth": "0.963% (active)"}
{"compound": "C[C@]12CC[C@@H]3c4ccc(OS(=O)(=O)O)cc4CC[C@H]3[C@@H]1CC[C@@H]2NS(=O)(=O)c1ccc(-c2ccccc2)cc1", "growth": "30.2% (inactive)"}
{"compound": "COc1ccc(/C(C#N)=C/c2ccccc2OC)cc1", "growth": "14.8% (inactive)"}
{"compound": "COc1ccc(Cc2cnc(N)nc2N)cc1OC", "growth": "100% (inactive)"}
{"compound": "Cc1cc(CC(C)CC(C)(C)C)n(O)c(=O)c1", "note": "(stereo not given) (tested in a mixture with another compound)", "growth": "17.5% (inactive)"}
